Calls of active or inactive are those of the source. How the source made its calls: active means hit-call score of the fitted dose curve at least 0.9, where 1 is the maximum; inactive means score below 0.9.
Experiments:
[1] = molecular target: Bile acid receptor (Homo sapiens) (UniProt Q96RI1); test: ATG_IR1_CIS: Attagene CIS-FACTORIAL HepG2 Assay for human Nuclear Receptor Subfamily 1 Group H Member 4 (NR1H4), IR1 submotif (AID 2282946); conditions: IR1 reporter transcription, actives raise or lower the signal
Method in brief: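 Readout: reporter transcript levels by RT-PCR with fluorescent capillary electrophoresis, from HepG2 cells transiently transfected with multiplexed cis-regulated reporters and dosed 24 h. Gain- or loss-of-signal fitted versus DMSO negative control.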

[2] = ATG_GRE_CIS: Attagene CIS-FACTORIAL HepG2 Assay for human Glucocorticoid Response Elements (GRE) (AID 2282947); conditions: HepG2 GRE cis-reporter, Attagene multiplex mRNA; actives raise or lower the signal
Method in brief: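 Cells (HepG2) bearing transfected cis-promoter reporter transcription units were treated with chemical for 24 hours. Reporter mRNA was measured via RT-PCR with capillary electrophoresis, and activity was fitted in both directions relative to DMSO.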

[3] = ATG_ISRE_CIS: Attagene CIS-FACTORIAL HepG2 Assay for human Interferon Regulatory Factor 1 (IRF1) binding to an Interferon-Stimulated Response Element (ISRE) (AID 2282948); conditions: HepG2 ISRE cis-reporter (Attagene), mRNA transcription readout; actives raise or lower the signal
Method in brief: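 Endogenous transcription factor activity read as reporter transcript abundance via RT-PCR and capillary electrophoresis. HepG2 cells transiently transfected, 24 h chemical exposure. Gain or loss fitted against DMSO baseline.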

[4] = ATG_M_32_CIS: Attagene CIS-FACTORIAL HepG2 Assay for M32 Transcription Factor (Internal Marker) (AID 2282949); conditions: HepG2 Attagene cis-factorial M32 reporter, mRNA; actives raise or lower the signal;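 further: background control marker of the multiplexed CIS panel rather than a real target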
Method in brief: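 HepG2 human liver cells transiently transfected with cis-promoter-driven multiple reporter transcription units, dosed 24 h. Reporter mRNA quantified by RT-PCR, FAM-labelled primer extension, HpaI digest and capillary electrophoresis; bidirectional fit versus DMSO baseline.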

[5] = ATG_M_06_CIS: Attagene CIS-FACTORIAL HepG2 Assay for M06 Transcription Factor (Internal Marker) (AID 2282950); conditions: HepG2 Attagene CIS-FACTORIAL M06 internal marker reporter; actives raise or lower the signal
Method in brief: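 Terse: HepG2, transient MRTU transfection (FuGene 6), 24 h dosing; total RNA, oligo(dT) RT, PCR, FAM label, HpaI cut, capillary electrophoresis; bidirectional fit vs DMSO baseline; background-control endpoint.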

[6] = molecular target: Hepatocyte nuclear factor 6 (Homo sapiens) (UniProt Q9UBC0); test: ATG_HNF6_CIS: Attagene CIS-FACTORIAL HepG2 Assay for human Hepatocyte Nuclear Factor 6 (HNF6) (AID 2282952); conditions: HepG2 Attagene cis-factorial HNF6 reporter transcription; actives raise or lower the signal
Method in brief: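 Endogenous factor activity read in transiently transfected HepG2 via promoter-regulated reporter transcripts. RNA harvested 24 h post-dosing, reverse-transcribed, PCR-amplified, FAM-labelled, HpaI-digested and resolved by capillary electrophoresis; fitted in both directions against DMSO.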

[7] = molecular target: Heat shock factor protein 1 (Homo sapiens) (UniProt Q00613); test: ATG_HSE_CIS: Attagene CIS-FACTORIAL HepG2 Assay for human Heat Shock Transcription Factor 1 (HSE) (AID 2282953); conditions: HepG2 HSE cis-reporter, Attagene RNA transcription; actives raise or lower the signal
Method in brief: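 Read-out: fluorescence of reporter-specific RT-PCR fragments separated by capillary electrophoresis. HepG2 carrying transfected cis-element reporter units; 24 h dosing; activity fitted in both directions relative to DMSO baseline.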

[8] = ATG_MRE_CIS: Attagene CIS-FACTORIAL HepG2 Assay for human Metal Responsive Element (MRE) (AID 2282954); conditions: HepG2 MRE cis-reporter transcription, Attagene multiplex; actives raise or lower the signal
Method in brief: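 Cells were transfected with cis-promoter reporter transcription units, then dosed for 24 h. RNA was reverse-transcribed, amplified, fluorescently labelled and resolved by capillary electrophoresis, and activity was fitted in both directions relative to DMSO.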

[9] = ATG_PBREM_CIS: Attagene CIS-FACTORIAL HepG2 Assay for human Phenobarbital-responsive Enhancer Module (PBREM) (AID 2282955); conditions: HepG2 PBREM cis-reporter, Attagene multiplexed transcription; actives raise or lower the signal
Method in brief: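 Endogenous transcription factors in human liver HepG2 cells drive a PBREM cis-element reporter, whose transcript level after 24 h treatment is quantified by RT-PCR with capillary electrophoresis; activity fitted in both directions against DMSO.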

[10] = molecular target: Paired box protein Pax-6 (Homo sapiens) (UniProt P26367); test: ATG_Pax6_CIS: Attagene CIS-FACTORIAL HepG2 Assay for human Paired Box 6 (PAX6) (AID 2282956); conditions: HepG2 CIS-FACTORIAL PAX6 reporter transcription, RNA readout; actives raise or lower the signal
Method in brief: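 Read-out is reporter transcript level, measured by RT-PCR with fluorescent primer extension and capillary electrophoresis after 24 h dosing of transfected HepG2 cells. Activity in either direction fitted relative to DMSO control.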

[11] = ATG_PXRE_CIS: Attagene CIS-FACTORIAL HepG2 Assay for human Pregnane X Receptor Element (PXRE) (AID 2282957); conditions: HepG2 Attagene CIS-FACTORIAL PXRE reporter, mRNA; actives raise or lower the signal
Method in brief: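 Reporter transcripts under endogenous PXR-responsive cis-regulation quantified from total RNA of transfected HepG2 cells 24 h post-dosing, via RT-PCR with fluorescent primer extension and capillary electrophoresis. Gain or loss of signal fitted against DMSO baseline.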

[12] = ATG_PPRE_CIS: Attagene CIS-FACTORIAL HepG2 Assay for human Peroxisome Proliferator-activated Response Element (PPRE) (AID 2282958); conditions: HepG2 PPRE cis-element reporter, Attagene transcription factor profiling; actives raise or lower the signal
Method in brief: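 HepG2, transient MRTU transfection (cis promoter elements, endogenous TFs). 24 h dosing. RNA → oligo(dT) RT → PCR → 6-FAM primer extension → HpaI digest → CE. Bidirectional fit vs DMSO.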

[13] = ATG_RORE_CIS: Attagene CIS-FACTORIAL HepG2 Assay for human RAR-related Orphan Receptor Element (RORE) (AID 2282959); conditions: HepG2 Attagene cis-factorial RORE reporter, mRNA; actives raise or lower the signal
Method in brief: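 Transient MRTU transfection of human HepG2 liver cells (FuGene 6); 24 h compound exposure; TriZol RNA, oligo(dT) RT, PCR, FAM labeling, HpaI cut, CE fragment analysis. DMSO = negative control/baseline.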

[14] = molecular target: Transcription factor Sp1 (Homo sapiens) (UniProt P08047); test: ATG_Sp1_CIS: Attagene CIS-FACTORIAL HepG2 Assay for human Specificity Protein 1 (Sp1) (AID 2282961); conditions: HepG2 Sp1 cis-reporter transcription, actives raise or lower the signal
Method in brief: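 Transient MRTU-transfected HepG2, 24 h compound exposure. Total RNA → oligo(dT) RT → PCR of reporter → 6-FAM primer extension → HpaI digest → CE. Endpoint fitted both directions vs DMSO.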

[15] = ATG_SREBP_CIS: Attagene CIS-FACTORIAL HepG2 Assay for human Sterol Regulatory Element Binding (SREBP) (AID 2282962); conditions: HepG2 Attagene cis-factorial SREBP reporter, mRNA; actives raise or lower the signal
Method in brief: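 Endogenous SREBP activity read as cis-element-driven reporter transcript in transiently transfected HepG2, 24 h post-dosing; quantified via RT-PCR plus capillary electrophoresis of fluorescent fragments. Gain or loss of signal fitted relative to DMSO baseline.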

[16] = molecular target: Signal transducer and activator of transcription 3 (Homo sapiens) (UniProt P40763); test: ATG_STAT3_CIS: Attagene CIS-FACTORIAL HepG2 Assay for human Signal Transducer and Activator of Transcription 3 (STAT3) (AID 2282963); conditions: HepG2, Attagene cis-factorial STAT3 reporter transcription; actives raise or lower the signal
Method in brief: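 HepG2, MRTU-transfected, 24 h dosing. RNA → RT → PCR → FAM label → HpaI → CE. Bidirectional fit vs DMSO.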

[17] = ATG_TA_CIS: Attagene CIS-FACTORIAL HepG2 Assay for human TA Basal Promoter (AID 2282964); conditions: HepG2 Attagene CIS-factorial TA basal promoter reporter; actives raise or lower the signal
Method in brief: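 Transfected HepG2, 24 h compound exposure; RNA → RT-PCR → FAM primer extension → HpaI cut → CE fluorescence. Gain/loss-of-signal fitted against DMSO negative control. Background-control readout.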

[18] = ATG_TCF_b_cat_CIS: Attagene CIS-FACTORIAL HepG2 Assay for human T-Cell-Factor with beta-catenin (TCF/b-cat) (AID 2282965); conditions: HepG2 TCF/beta-catenin cis-reporter transcription, actives raise or lower the signal
Method in brief: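 HepG2 cells transiently transfected with multiple cis-promoter-regulated reporter transcription units, so endogenous transcription factor activity is measured. Reporter mRNA read 24 hours after dosing by RT-PCR, fluorescent labelling and capillary electrophoresis; bidirectional fitting against DMSO.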

[19] = molecular target: Hypoxia-inducible factor 1-alpha (Homo sapiens) (UniProt Q16665); test: ATG_HIF1a_CIS: Attagene CIS-FACTORIAL HepG2 Assay for human Hypoxia Inducible Factor 1 (HIF1A) (AID 2282951); conditions: HepG2 Attagene cis-factorial HIF1a reporter transcription; actives raise or lower the signal
Method in brief: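 Transient MRTU transfection of human HepG2 liver cells, 24 h compound treatment, then total RNA isolation, oligo(dT) reverse transcription, PCR amplification, fluorescent labelling and capillary electrophoresis of reporter fragments. Gain or loss relative to DMSO.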

[20] = ATG_Sox_CIS: Attagene CIS-FACTORIAL HepG2 Assay for human SRY-box transcription factor (SOX) (AID 2282960); conditions: HepG2 Attagene cis-factorial SOX reporter, mRNA; actives raise or lower the signal
Method in brief: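 Endogenous factor activity in human liver HepG2 cells carrying transfected cis-regulated reporter units. RNA taken 24 h post-dose, reverse-transcribed, PCR-amplified and sized by capillary electrophoresis. Gain or loss of signal fitted relative to DMSO.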

Measured: AC50

Sequence of Transcription factor Sp1 (Homo sapiens) (P08047 whole entry, looked up): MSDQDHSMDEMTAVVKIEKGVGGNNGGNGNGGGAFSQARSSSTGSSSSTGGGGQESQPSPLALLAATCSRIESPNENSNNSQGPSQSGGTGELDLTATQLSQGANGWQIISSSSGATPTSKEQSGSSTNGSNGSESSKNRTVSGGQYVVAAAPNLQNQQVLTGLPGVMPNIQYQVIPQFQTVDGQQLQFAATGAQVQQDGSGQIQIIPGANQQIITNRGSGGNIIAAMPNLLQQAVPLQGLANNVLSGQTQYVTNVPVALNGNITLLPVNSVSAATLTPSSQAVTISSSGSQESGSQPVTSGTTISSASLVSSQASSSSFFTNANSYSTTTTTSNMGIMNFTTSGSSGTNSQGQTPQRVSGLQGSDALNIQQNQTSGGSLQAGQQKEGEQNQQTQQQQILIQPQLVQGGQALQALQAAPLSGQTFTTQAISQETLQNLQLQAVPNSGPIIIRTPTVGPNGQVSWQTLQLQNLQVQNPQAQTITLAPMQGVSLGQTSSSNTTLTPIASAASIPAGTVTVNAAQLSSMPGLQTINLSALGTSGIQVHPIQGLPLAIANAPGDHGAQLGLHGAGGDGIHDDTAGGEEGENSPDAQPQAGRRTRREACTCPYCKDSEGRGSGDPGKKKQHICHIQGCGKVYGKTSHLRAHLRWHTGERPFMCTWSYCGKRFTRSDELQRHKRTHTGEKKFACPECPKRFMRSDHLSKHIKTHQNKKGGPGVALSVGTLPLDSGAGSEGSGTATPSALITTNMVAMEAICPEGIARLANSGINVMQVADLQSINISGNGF
Sequence of Paired box protein Pax-6 (Homo sapiens) (P26367 whole entry, looked up): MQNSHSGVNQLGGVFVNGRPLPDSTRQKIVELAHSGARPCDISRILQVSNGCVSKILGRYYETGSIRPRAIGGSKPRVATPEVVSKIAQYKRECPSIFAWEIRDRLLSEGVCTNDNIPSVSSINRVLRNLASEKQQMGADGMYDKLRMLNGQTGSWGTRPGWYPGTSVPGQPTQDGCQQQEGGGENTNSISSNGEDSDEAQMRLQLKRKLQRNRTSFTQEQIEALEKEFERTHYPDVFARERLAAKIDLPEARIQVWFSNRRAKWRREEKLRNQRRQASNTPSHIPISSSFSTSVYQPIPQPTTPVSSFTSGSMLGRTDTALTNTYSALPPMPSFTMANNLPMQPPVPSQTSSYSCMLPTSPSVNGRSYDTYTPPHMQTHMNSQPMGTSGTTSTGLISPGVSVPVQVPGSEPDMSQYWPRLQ
Sequence of Bile acid receptor (Homo sapiens) (Q96RI1 whole entry, looked up): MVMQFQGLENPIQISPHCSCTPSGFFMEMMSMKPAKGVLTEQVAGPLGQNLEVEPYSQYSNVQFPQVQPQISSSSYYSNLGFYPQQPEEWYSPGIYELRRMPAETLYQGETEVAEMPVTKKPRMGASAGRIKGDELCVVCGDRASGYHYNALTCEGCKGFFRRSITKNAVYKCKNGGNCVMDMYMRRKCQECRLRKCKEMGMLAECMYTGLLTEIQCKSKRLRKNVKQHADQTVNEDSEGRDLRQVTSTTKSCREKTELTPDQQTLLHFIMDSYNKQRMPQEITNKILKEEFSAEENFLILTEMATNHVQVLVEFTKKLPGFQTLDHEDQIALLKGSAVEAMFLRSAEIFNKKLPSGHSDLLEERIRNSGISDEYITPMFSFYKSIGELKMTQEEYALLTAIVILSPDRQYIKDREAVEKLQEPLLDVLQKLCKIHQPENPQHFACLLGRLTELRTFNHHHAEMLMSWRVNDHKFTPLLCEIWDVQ
Sequence of Hypoxia-inducible factor 1-alpha (Homo sapiens) (Q16665 whole entry, looked up, the tested form may be a part): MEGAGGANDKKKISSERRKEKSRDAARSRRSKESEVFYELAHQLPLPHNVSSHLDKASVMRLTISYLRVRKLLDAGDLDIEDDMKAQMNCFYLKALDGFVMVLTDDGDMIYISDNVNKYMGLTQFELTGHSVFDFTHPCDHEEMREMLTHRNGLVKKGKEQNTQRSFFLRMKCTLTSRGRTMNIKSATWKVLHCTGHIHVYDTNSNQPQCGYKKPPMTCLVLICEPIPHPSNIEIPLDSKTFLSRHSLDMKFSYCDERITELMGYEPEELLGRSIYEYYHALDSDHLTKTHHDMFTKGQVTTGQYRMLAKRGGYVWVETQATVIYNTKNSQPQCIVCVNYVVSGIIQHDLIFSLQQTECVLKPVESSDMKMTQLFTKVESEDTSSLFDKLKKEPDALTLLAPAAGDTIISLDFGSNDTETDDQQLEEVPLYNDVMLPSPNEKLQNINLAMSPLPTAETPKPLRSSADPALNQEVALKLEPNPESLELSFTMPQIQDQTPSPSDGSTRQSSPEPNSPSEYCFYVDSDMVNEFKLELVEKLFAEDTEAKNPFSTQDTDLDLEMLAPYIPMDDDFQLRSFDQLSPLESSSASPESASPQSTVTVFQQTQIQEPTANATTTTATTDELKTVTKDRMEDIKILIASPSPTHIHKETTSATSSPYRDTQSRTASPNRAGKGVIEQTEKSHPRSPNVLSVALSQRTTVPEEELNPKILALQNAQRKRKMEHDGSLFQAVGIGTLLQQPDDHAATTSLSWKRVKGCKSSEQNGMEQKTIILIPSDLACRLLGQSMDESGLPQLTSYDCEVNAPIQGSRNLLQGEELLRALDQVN
Sequence of Signal transducer and activator of transcription 3 (Homo sapiens) (P40763 whole entry, looked up): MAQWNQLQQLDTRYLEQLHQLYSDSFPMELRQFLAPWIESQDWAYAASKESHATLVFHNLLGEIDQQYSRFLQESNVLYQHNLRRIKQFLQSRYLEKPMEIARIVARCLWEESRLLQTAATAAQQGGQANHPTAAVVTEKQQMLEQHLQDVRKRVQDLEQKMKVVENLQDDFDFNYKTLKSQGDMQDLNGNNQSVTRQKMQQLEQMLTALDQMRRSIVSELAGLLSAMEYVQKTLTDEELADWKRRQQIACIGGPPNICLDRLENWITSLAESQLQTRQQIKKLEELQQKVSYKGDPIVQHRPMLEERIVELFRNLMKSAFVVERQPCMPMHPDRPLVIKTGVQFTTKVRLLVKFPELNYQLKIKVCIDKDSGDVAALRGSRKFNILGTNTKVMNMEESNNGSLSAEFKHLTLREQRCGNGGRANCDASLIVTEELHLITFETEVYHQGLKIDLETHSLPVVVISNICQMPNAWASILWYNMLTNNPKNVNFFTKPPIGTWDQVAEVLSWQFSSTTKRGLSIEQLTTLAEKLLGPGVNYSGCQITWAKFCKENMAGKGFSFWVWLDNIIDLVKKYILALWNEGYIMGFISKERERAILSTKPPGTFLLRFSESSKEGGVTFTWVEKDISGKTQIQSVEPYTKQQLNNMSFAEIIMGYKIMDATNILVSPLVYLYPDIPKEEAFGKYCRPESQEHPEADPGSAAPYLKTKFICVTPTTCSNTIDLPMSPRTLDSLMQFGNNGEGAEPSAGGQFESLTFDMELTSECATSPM
Sequence of Heat shock factor protein 1 (Homo sapiens) (Q00613 whole entry, looked up, the tested form may be a part): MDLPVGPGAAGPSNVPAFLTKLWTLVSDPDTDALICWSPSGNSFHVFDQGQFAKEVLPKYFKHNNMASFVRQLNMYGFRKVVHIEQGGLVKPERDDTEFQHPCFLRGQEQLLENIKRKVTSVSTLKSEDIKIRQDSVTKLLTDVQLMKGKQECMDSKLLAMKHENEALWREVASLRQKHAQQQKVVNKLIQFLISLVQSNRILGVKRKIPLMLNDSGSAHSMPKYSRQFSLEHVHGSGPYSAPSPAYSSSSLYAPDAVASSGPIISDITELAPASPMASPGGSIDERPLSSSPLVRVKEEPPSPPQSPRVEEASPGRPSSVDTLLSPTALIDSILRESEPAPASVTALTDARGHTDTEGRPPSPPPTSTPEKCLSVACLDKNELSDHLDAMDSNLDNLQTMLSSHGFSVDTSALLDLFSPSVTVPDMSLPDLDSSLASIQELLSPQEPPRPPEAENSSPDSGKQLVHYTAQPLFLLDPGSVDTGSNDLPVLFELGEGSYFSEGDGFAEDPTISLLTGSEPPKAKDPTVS
Sequence of Hepatocyte nuclear factor 6 (Homo sapiens) (Q9UBC0 whole entry, looked up): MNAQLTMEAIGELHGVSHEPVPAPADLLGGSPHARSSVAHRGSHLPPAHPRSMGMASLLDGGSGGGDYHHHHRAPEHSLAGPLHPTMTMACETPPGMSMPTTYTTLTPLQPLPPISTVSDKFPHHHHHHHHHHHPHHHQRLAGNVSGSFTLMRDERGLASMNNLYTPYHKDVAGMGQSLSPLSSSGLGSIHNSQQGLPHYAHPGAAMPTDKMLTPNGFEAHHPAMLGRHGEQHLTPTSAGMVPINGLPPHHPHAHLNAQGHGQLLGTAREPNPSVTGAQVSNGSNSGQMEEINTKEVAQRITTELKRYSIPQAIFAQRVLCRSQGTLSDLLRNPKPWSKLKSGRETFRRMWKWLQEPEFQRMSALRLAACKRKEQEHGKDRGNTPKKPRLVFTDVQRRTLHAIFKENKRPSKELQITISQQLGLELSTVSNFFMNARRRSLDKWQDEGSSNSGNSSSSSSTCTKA

Cc1ccc(O)cc1
not listed: [19] | [20]
inactive: all other assays above

C1=CCCC=CCCC=CCC1
active: [14] 165 µM
not listed: [8]
inactive: all other assays above

CCOCCO
not listed: [8] | [12]
inactive: all other assays above

CCOC(=O)c1ccc(C2CCC(NC[C@H](O)COc3ccc(O)c(NS(C)(=O)=O)c3)CC2)cc1 (stereo partly specified)
inactive: [4] | [5] | [6] | [11] | [14] | [15] | [16] | [17]
active: [1] 53.2 µM | [2] 53.8 µM | [3] 51.5 µM | [19] 7.81 µM | [7] 61.8 µM | [8] 55 µM | [9] 53.4 µM | [10] 46.5 µM | [12] 57.5 µM | [18] 48.3 µM

CCOc1cccc(-n2cc(C(=O)N3CCN(c4cc(C(=O)O)c5ccccc5c4)CC3)nc2-c2ccc(C)cc2)c1
inactive: [2] | [4] | [5] | [6] | [9] | [14] | [16] | [17]
active: [1] 24.8 µM | [3] 22.8 µM | [19] 6.55 µM | [7] 61.4 µM | [8] 32.3 µM | [10] 33 µM | [11] 41.4 µM | [12] 28.3 µM | [13] 26.1 µM | [15] 3.92 µM | [18] 22.3 µM

COC(=O)c1c(Cl)c(Cl)c(C(=O)OC)c(Cl)c1Cl
active: [11] 25.8 µM
not listed: [20]
inactive: all other assays above

From PubChem BioAssay (EPA / NIEHS)
